In all, about 5,500 compounds went through this assay and about 2,000 (36%) were called active. Not shown: some 18% with an inconclusive outcome. No stated cut-off is given here; in the data, active means normalized growth mostly below about 0.91 (no sharp cut-off); inconclusive means no clear call, values can overlap the other calls; inactive means mostly above about 0.92. This is one part of the list.
Experiment: chemical genetic growth profiling, strain panel (AID 1159580);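 further: tested at 20 µM; growth read once vehicle control cultures reached saturation at 30 °C; 1 = growth at the plate median or of vehicle wells; lower values mean less growth of the strain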
Details: growth OD

Measured: normalized growth

c1ccc(CSC2=NCCCN2)cc1
inactive: S. cerevisiae deletion strains, locus YAL013W, strain DEP1, active compounds read low 1 | S. cerevisiae deletion strains, locus YBR229C, strain ROT2, active compounds read low 0.993 | S. cerevisiae deletion strains, locus YDL101C, strain DUN1, active compounds read low 1.01 | S. cerevisiae deletion strains, locus YDR150W, strain NUM1, active compounds read low 0.977 | S. cerevisiae deletion strains, locus YEL061C, strain CIN8, active compounds read low 1.02 | S. cerevisiae deletion strains, locus YGR078C, strain PAC10, active compounds read low 1.01 | S. cerevisiae deletion strains, locus YGR229C, strain SMI1, active compounds read low 1 | S. cerevisiae deletion strains, locus YHR030C, strain SLT2, active compounds read low 1.03 | S. cerevisiae deletion strains, locus YHR087W, strain rtc3, active compounds read low 1.01 | S. cerevisiae deletion strains, locus YJR043C, strain POL32, active compounds read low 1.01 | S. cerevisiae deletion strains, locus YJR075W, strain HOC1, active compounds read low 0.997 | S. cerevisiae deletion strains, locus YKL190W, strain CNB1, active compounds read low 1 | S. cerevisiae deletion strains, locus YLR039C, strain RIC1, active compounds read low 0.993 | S. cerevisiae deletion strains, locus YLR058C, strain SHM2 (second series), active compounds read low 1.01 | S. cerevisiae deletion strains, locus YLR085C, strain ARP6, active compounds read low 1.04 | S. cerevisiae deletion strains, locus YLR262C, strain YPT6, active compounds read low 1.01 | S. cerevisiae deletion strains, locus YML094W, strain GIM5, active compounds read low 1 | S. cerevisiae deletion strains, locus YMR219W, strain ESC1, active compounds read low 1.01 | S. cerevisiae deletion strains, locus YMR307W, strain GAS1, active compounds read low 1 | S. cerevisiae deletion strains, locus YNL128W, strain TEP1, active compounds read low 1.02 | S. cerevisiae deletion strains, locus YNL153C, strain GIM3, active compounds read low 0.996 | S. cerevisiae deletion strains, locus YNL298W, strain CLA4 (second series), active compounds read low 1.05 | S. cerevisiae deletion strains, locus YNL322C, strain KRE1, active compounds read low 1.01 | S. cerevisiae deletion strains, locus YNR030W, strain Alg12, active compounds read low 1.02 | S. cerevisiae deletion strains, locus YOL006C, strain TOP1, active compounds read low 1.04 | S. cerevisiae deletion strains, locus YPL055C, strain LGE1, active compounds read low 0.984 | S. cerevisiae deletion strains, locus YPL241C, strain CIN2, active compounds read low 1.01 | S. cerevisiae deletion strains, locus YPR135W, strain CTF4, active compounds read low 1.08 | S. cerevisiae strains, strain wild type, active compounds read low 1.01

— PubChem BioAssay AID1159580 (chemical genetic matrix, 2015)
